Rows were chosen to be rich in hits. Some 3.3% of all compounds tested hit in one or more screens of this group.
PHOSPHO1 block = blocks human PHOSPHO1 phosphatase activity; Q8TCT1; inhibition, % at 13.3 µM; recombinant PHOSPHO1, absorbance phosphatase assay; 1.1% of 290,000 active; in the data active means inhibition above about 60%
Target sequence (Q8TCT1 whole entry, looked up): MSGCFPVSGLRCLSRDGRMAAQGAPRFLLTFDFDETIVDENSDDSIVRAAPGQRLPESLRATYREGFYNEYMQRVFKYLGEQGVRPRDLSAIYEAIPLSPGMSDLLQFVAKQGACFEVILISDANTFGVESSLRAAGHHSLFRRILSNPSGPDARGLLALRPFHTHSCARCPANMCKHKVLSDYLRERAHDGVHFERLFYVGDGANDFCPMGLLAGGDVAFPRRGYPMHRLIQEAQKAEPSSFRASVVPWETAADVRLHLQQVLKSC
Rpn11 inh = blocks the human proteasome subunit Rpn11; human 26S proteasome, Ub4-pepOG fluorescence polarization; 20S core pre-blocked with epoxomicin; 0.59% of 360,000 active; inhibition, % at 20 µM; O00487;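 active means inhibition at 20 µM, scaled to each plate's controls, above about 33%, limit read from the data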
NRP1-CendR mod = NRP-1/CendR interaction modulation | O14786 | FAM-RPARPAR peptide binding to NRP-1, fluorescence polarization | inhibition, % at 25 µM | 0.85% of 360,000 active | AID 602438;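 active means inhibition or corrected inhibition above about 18%, plus a signal ratio from 0.5 to 1.5, limit read from the data, passing the limit was not always enough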
TPT1 inh = C. albicans TPT1 enzyme inhibition; inhibition, % at 5 µM; recombinant caTPT1, FP RNA substrate dephosphorylation; 0.81% of 300,000 active; AID 1962;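 active means inhibition above the mean of all tested compounds plus 3 SD, set per screening campaign, cut at about 24% in these data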;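 further: plate controls were DMSO alone for no effect and ferristatin control at 100 nM for full effect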
Fh CTSL1 inh = blocks F. hepatica cathepsin L1 in PFM18AAP counter-screen; 0.49% of 300,000 active; recombinant F. hepatica cathepsin L1, Z-Leu-Arg-MCA fluorescence; inhibition, % at 5.96 µM; AID 1906;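 active means inhibition above the mean of all tested compounds plus 3 SD, set per screening campaign, cut at about 17% in these data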;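 further: 0% = plate median of test compound wells and 100% = 1 µM Z-Phe-Ala-diazomethylketone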
HNF4A DNA FP = change in binding of human HNF4 alpha to DNA; 0.3% of 360,000 active; activity change, % at 10 µM; P41235; HNF4a-FITC DNA binding, fluorescence polarization, 1 h; in the data active means activity change above about 30%, passing the limit was not always enough
* hit, by the source's call; · = no result shown.

SMILES	PHOSPHO1 block	Rpn11 inh	NRP1-CendR mod	TPT1 inh	Fh CTSL1 inh	HNF4A DNA FP
C=CCn1c(COc2ccc(Cl)cc2)nnc1SCC(=O)NCC(=O)OCC	100*	-2	10	1	3	2
COc1ccc(CC(=O)Nc2c(C(=O)N3CCN(c4ncccn4)CC3)oc3ccccc23)cc1	45	1	14	1	0	2
O=C(NC1CCCCC1)C(c1cccnc1)N(C(=O)c1csnn1)c1ccccc1F (centres undefined)	14	-3	5	0	-3	-1
O=C(NNC(=S)NCCc1ccccc1)c1ccc(Br)s1	-49	9	16	-2	18*	-2
Cc1ccc(C(=O)NC2CCCc3ccccc32)o1 (centres undefined)	38	2	-19	-3	76*	-4
COc1ccc(C(CC(=O)c2ccccc2)C2CCCCC2=O)cc1 (centres undefined)	14	1	5	1	2	1
COc1ccc2[nH]cc(C(=O)CNc3nc(C)cs3)c2c1	89*	1	-7	-2	-1	3
CNc1cncc(-c2ccc(O)cc2C)n1	·	6	12	·	·	0
CNC(=S)NNC(=O)CNc1ccc(C)c(Cl)c1	19	-13	-3	-3	-2	53*
O=[N+]([O-])c1ccc(Sc2cccc[n+]2[O-])c2nonc12	8	-2	34*	·	·	-2
CC(=O)c1cc(NC(=O)c2ccccc2)c(=O)oc1C	16	4	-38	0	2	0
O=C1CN(C(=O)COC(=O)c2cccs2)c2ccccc2N1	·	0	3	·	·	4
CC(NC(=O)CCl)c1ccc(Cl)c(Cl)c1 (centres undefined)	42	-4	-8	-4	23*	0
O=C1c2ccccc2C(=O)c2c1ccc(O)c2O	·	-69	83*	·	·	-44
CN(CC(=O)O)c1ccc(C(F)(F)F)cc1[N+](=O)[O-]	34	-1	-4	·	·	-1
Cc1ccc(F)cc1NC(=O)COC(=O)C1CC2CCCC(C1)C2=O (centres undefined)	·	-3	30*	·	·	-3
Cc1cccc(C)c1NC(=O)NC1(C(=O)NCc2ccncc2)CCCCC1	22	-4	-1	1	0	4
COCCNC(=O)/C(C#N)=C/c1cc(C(C)C)c(OC)cc1C	61*	-8	-1	0	6	-2
Cc1[nH][nH]c(=O)c1C(c1ccc(-c2cccc(Cl)c2)o1)c1c(C)[nH][nH]c1=O	-89	14	-2	1	9	-2
c1ccc(COc2ncnc3c2ncn3CCCNCC(c2ccccc2)c2ccccc2)cc1	·	-10	-5	·	·	1
CN1C(=S)SC(N(O)C(=O)Nc2cccc3ccccc23)C1(C)C (centres undefined)	63*	9	31*	-3	0	-2
CC1CCC2(CC1)NC(=O)N(CC(=O)NCc1ccc(Cl)cc1)C2=O (centres undefined)	·	5	12	·	·	-2
O=C1Nc2ccccc2Oc2cc([N+](=O)[O-])ccc21	12	17	-30	12	4	-3
CCCCn1c(CCn2nc(C)c(Br)c2C)n[nH]c1=S	90*	1	0	2	-2	4
Cc1cc(=O)oc2cc(NS(=O)(=O)c3ccc(F)cc3)ccc12	51	5	37*	-4	9	0
SMILES	PHOSPHO1 block	Rpn11 inh	NRP1-CendR mod	TPT1 inh	Fh CTSL1 inh	HNF4A DNA FP
Cc1cc(C(=O)CSc2nc(N)cc(=O)[nH]2)c(C)n1CC1CCCO1 (centres undefined)	·	-5	21*	·	·	2
CCOc1ccc(NS(=O)(=O)c2ccc(C(=O)NCCCN3CCCC3=O)cc2)cc1	28	3	-2	2	1	4
O=C(NC[C@@H]1CCCO1)c1cccc2c1C(=O)c1ccc(N3CCOCC3)cc1S2(=O)=O	·	39	-44	·	·	21
Cc1ccc(C2CC(=O)N3CN(Cc4ccco4)CSC3=C2C#N)cc1 (centres undefined)	76*	4	-12	2	2	-1
N#C/C(=C\c1ccc(C(=O)O)cc1)c1ccccn1	36	-2	3	-4	3	-3
N#CCCN(C(=O)CSc1ccc2c(c1)OCCO2)c1ccc(F)cc1	-7	2	-7	3	5	0
COc1cccc(-c2nc(CS(=O)(=O)CC(=O)NCc3ccc(Cl)cc3)c(C)o2)c1	-9	2	20*	-1	1	0
Cc1cc(C)n2cc(CSc3nnc(-c4ccccc4)o3)nc2n1	78*	-6	2	2	-4	-2
COc1cc(OC)cc(C(=O)NCc2cccnc2)c1	-7	2	-10	2	19*	-3
CCCNC(=O)C(Sc1ccccc1)c1ccccc1 (centres undefined)	7	-1	10	1	36*	-2
O=C1COc2ccc(C(=O)COC(=O)COc3ccccc3[N+](=O)[O-])cc2N1	33	3	25*	2	-32	-1
Cc1ccc(CNC(=O)CCCC(=O)Nc2cc(C)on2)cc1	-23	-8	0	-1	1	-1
O=c1oc2ccc(Cl)cc2nc1/C=C(\O)c1cccs1	13	-22	-90	-1	3	54*
COC(C/C=C\[C@H](O)COCc1ccccc1)OC	·	-6	25*	-1	1	-2
CCC1Sc2ccccc2N(CC(=O)NCCC(C)C)C1=O (centres undefined)	33	-10	3	-2	-6	1
CCN(CC)C(=S)SCC(=O)c1ccccc1	38	-9	-5	-2	-2	3
Cc1ccc(OC(C)C(=O)Nc2ccccc2C(=O)N2CCN(C)CC2)cc1 (centres undefined)	·	-2	20*	-2	-1	-4
Cc1ccc(C(=O)NCC(=O)N2CCN(c3ccccc3O)CC2)s1	·	1	14	·	·	-4
COc1ccc(-c2nc(C#N)c(NC(C)c3ccccc3)o2)cc1OC (centres undefined)	18	6	-20	3	-1	4
CNC(=O)c1c(NC(=O)c2ccc(S(=O)(=O)N3CCCCC3C)cc2)sc2c1CCN(C)C2 (centres undefined)	28	·	-84	8	-2	4
CCCC(NC(=O)CCl)c1ccccc1 (centres undefined)	-4	-1	-6	-6	22*	4
